# Experimental data reported in ChEMBL document CHEMBL3433997, “St. Jude Leishmania screening dataset” (2016).
# Tests used:
# Format in all cases: functional
# [1] = target: Solute carrier family 2, facilitated glucose transporter member 1 (Homo sapiens) (UniProt P11166); test: ST_JUDE_LEISH: Cytotoxicity at 2uM final concentration against transgenic Leishmania Mexicana promastigotes LmGLUT1 that are glucose transport deficient and complemented with the human glucose transporter GLUT1. Activity is measured by DNA content using SYBR green in vitro
# [2] = target: Hexose transporter 1 (Plasmodium falciparum) (UniProt O97467); test: ST_JUDE_LEISH: Cytotoxicity at 2uM final concentration against transgenic Leishmania Mexicana promastigotes LmPfHT that are glucose transport deficient and complemented with the Plasmodium falciparum hexose transporter. Activity is measured by DNA content using SYBR green in vitro
# [3] = target: Glucose transporter (Leishmania mexicana) (UniProt O61059); test: ST_JUDE_LEISH: Cytotoxicity at 2uM final concentration against transgenic Leishmania Mexicana promastigotes LmGT2 that are glucose transport deficient and complemented with the L. Mexicana glucose transporter 2. Activity is measured by DNA content using SYBR green in vitro
# Sequence of Solute carrier family 2, facilitated glucose transporter member 1 (Homo sapiens) (P11166 whole entry): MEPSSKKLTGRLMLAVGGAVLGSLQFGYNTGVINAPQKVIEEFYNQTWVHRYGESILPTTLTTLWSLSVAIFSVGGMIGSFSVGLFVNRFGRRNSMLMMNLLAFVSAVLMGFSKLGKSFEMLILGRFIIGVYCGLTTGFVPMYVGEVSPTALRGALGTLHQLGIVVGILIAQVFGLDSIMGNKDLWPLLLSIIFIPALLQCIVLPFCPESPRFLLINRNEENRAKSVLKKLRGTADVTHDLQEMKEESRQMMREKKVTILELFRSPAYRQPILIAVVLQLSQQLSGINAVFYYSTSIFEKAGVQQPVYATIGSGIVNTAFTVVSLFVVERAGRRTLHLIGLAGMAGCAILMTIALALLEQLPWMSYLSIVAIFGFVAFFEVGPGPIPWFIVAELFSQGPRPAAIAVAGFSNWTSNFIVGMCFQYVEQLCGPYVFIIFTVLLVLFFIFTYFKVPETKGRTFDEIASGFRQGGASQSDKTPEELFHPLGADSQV
Structure (SMILES),inhibition [1] [%],inhibition [2] [%],inhibition [3] [%]
CCCCCCCN1CC[C@@H](CCCc2ccnc3ccc(OC)cc23)[C@@H](CNC)C1,0.83,-1.11,-0.87
CCc1c(C(=O)NC2CCC(N3CCC(c4ccccc4C)CC3)CC2)[nH]c2ccc(OC)cc12 (centres undefined),0.2,-0.58,-0.08
Cc1sc(CNCCCNc2cc(=O)c3ccccc3[nH]2)c(C(F)(F)F)c1C,-2.84,-0.65,-0.52
Cc1nn(-c2ccccc2)c2nc(-c3ccccc3)cc(C(=O)N3CCOCC3)c12,1.26,0.16,-2.24
CN(C)Cc1ccc(-c2cccc(NC(=O)c3ccc(Cl)cc3)c2)cc1,-2.32,-0.06,0.23
CN1CCN(CCCN(Cc2ccc(-c3ccc(CNC4CCCC4)cc3)cc2)C(=O)CCC2CCCC2)CC1,76.5,79.8,5.69
COC(=O)c1cccc(CNCc2ccc(-c3ccc(-c4nc5cc(C(F)(F)F)ccc5[nH]4)s3)cc2)c1,1.72,2.29,0.84
C(=Cc1ccccc1)C=NN=c1cc[nH]c2ccccc12,-0.05,1.5,-2.14
CCOC(=O)C1=C(C)NC(C)=C(C(=O)OCC)C1(C(=O)OCc1ccccc1)c1cccc(C(F)(F)F)c1,2.88,3.39,4.11
O=C(Nc1ccc(C(F)(F)F)cc1)c1cccc(S(=O)(=O)NCC2CCCN(CC3CCCCC3)C2)c1 (centres undefined),5.71,2.62,0.02
CCN1CCc2c1cc(C(=O)N[C@@H](Cc1ccccc1)[C@H](O)CNC(C)(C)c1cccc(C(F)(F)F)c1)cc2N1CCCCS1(=O)=O,5.34,-3.32,2.66
Cc1cccc2nc(-c3cccc(-c4ccc(NC(=O)CN5CCN(C)CC5)cc4)c3)[nH]c12,2.17,3.31,0.62
CCOc1cc(Cc2cnc(N)nc2N)cc(OCC)c1-n1cccc1,5.67,5.64,1.36
c1ccc2[nH]c(-c3ccc(-c4ccc(CN5CCN(CCN6CCOCC6)CC5)cc4)s3)nc2c1,10.4,9.34,7.67
CS(=O)(=O)c1cccc(-c2cnc3[nH]cc(-c4cccc(CCN)c4)c3c2)c1,4.65,3.48,8.44
N#Cc1ccc(N(CCOc2ccc(Cl)cc2)Cc2ccccc2C(F)(F)F)cc1C(F)(F)F,-1.04,-1.88,-1.54
CC1(C)C(=O)Nc2ccccc2N1C(=O)CN1CCN(c2ccccc2O)CC1,0.51,-0.55,-3.82
O=C(Nc1ccc(-c2nc3ccccc3[nH]2)cc1)C1CCCN(CC2CC2)C1 (centres undefined),12.9,10.8,4.89
Nc1ccc(-c2cc(Cl)cc(Cl)c2)cc1-c1cc2ccccc2[nH]1,2.84,1.08,-0.38
CCOc1ccc2ccccc2c1C(=O)Nc1cc(C)nn1-c1nc(C)cc(=O)[nH]1,49.6,44.4,20.4
CCCCc1ccc2ncc(C(=O)OCC)c(O)c2c1,-1.09,-0.73,-3.16
COc1cc2nc(C)nc(Nc3cccc(Br)c3)c2cc1OC,-0.77,-0.52,-0.03
COc1ccc2c(NN=Cc3ccccc3F)ccnc2c1,3.28,2.8,2.7
Fc1cccc(Cl)c1-c1nc(NCCC(c2ccccc2)c2ccccc2)no1,-0.45,0.05,1.11
O=C(Nc1cccc(CN2CCCN(Cc3ccc4c(c3)OCO4)CC2)c1)c1ccc2ccccc2c1,1.49,1.31,-7.63

Structure (SMILES),inhibition [1] [%],inhibition [2] [%],inhibition [3] [%]
Cc1nn(-c2ccccc2)c2c1C(c1ccc(C(C)C)cc1)N1C(=N2)N(Cc2ccccc2)c2ccccc21 (centres undefined),4.28,2.86,1.85
COc1ccc2nccc([C@@H](O)CN3CCC(CO)(NCc4cc5ccccc5o4)CC3)c2c1,7.99,13.3,1.76
CC1CCN(Cc2c(O)ccc3c(CN4CCC(C)CC4)c(O)ccc23)CC1,4.79,6.78,6.37
Cc1ccc2ccncc2c1N,7.9,3.24,6.36
N=C(N)c1cccc(-c2cc(-c3cccc(C(=N)N)c3)on2)c1,0.92,2.23,-0.32
COc1ccc(CCCN2C(=O)C(c3ccccc3)(c3ccccc3)N=C2N)cc1,-1.19,-0.94,-1.7
N#Cc1cccc(Nc2nccc(NCC(O)c3ccccc3C(F)(F)F)n2)c1 (centres undefined),9.64,7.25,3.83
CC(C)CNCc1ccc(-c2cccc(CNc3ccc4ncccc4c3)c2)cc1,4.79,3.71,2.69
N#Cc1cccc(C(=O)Nc2ccc(-c3nc4ccccc4[nH]3)cc2)c1,0.28,-0.34,-0.95
O=C(NCCCCN1CCC(c2ccc3c(c2OCCOCCO)CCCC3)CC1)c1ccc(-c2ccc(C(F)(F)F)cc2)cc1,0.77,2.47,0.76
CCCCC(=O)NC(c1cccs1)c1cc(Cl)c2cccnc2c1O (centres undefined),8.63,8.32,5.17
CCN(CC)CCCC(C)N=c1cc(C=Cc2ccccc2Cl)[nH]c2cc(Cl)ccc12 (centres undefined),3.06,3.03,1.56
O=C(Nc1ccc(-c2nc3ccc(NC(=O)c4ccc(Br)cc4)cc3[nH]2)cc1)c1ccc(Br)cc1,-0.81,-0.68,-2.77
COc1ccc(C(=O)Nc2ccc(-c3ccc([N+](=O)[O-])cc3)cc2)cc1CCCN(C)C,2.83,3.93,2.45
O=C(c1cccc(COc2ccc3c(c2)CCN(C2CCCC2)CC3)c1)N1CCN(c2ccncc2)CC1,8.85,5.59,7.88
CCOC(=O)c1ccc(N2CCN(CCCNC(=O)/C(=C/C=C/c3cc4cc(Cl)c(Cl)cc4[nH]3)OC)CC2)cc1,2.48,3.47,0.57
COc1cccc(C(=O)NCCOc2ccccc2)c1Oc1ccccc1,5.14,5.7,5.15
CC(C)c1cc2c(ccc3nc(N)nc(N)c32)[nH]1,9.81,31,8.49
COc1ccc(C(=O)Nc2cc(Br)c3c(c2)CNCC3)cc1C(F)(F)F,4.52,1.74,1.37
CS(=O)(=O)c1ccc(CNCc2cccc(-c3cccc(-c4nc5cc(F)ccc5[nH]4)c3)c2)cc1,2.4,0.6,-2.93
Cc1cc(NC(=O)Nc2ccc3sccc3c2)c2ccccc2n1,2.24,2.66,0.53
Cn1c(NC(=O)C2CCC(CNC(=O)c3ccc(O)c(-c4ccc(Cl)c(Cl)c4)c3)CC2)nc2ccccc21 (centres undefined),0.88,0.39,0.36
CCOC(=O)c1ccc(-n2c(C)cc(C=C3SC(=Nc4ccccc4)N(C4CCCC4)C3=O)c2C)cc1,3.76,3.52,4.67
Cc1n[nH]c2cc(Nc3ccnc(Nc4cccc(CN5CCOCC5)c4)n3)ccc12,7.68,6.54,3.19
COc1cc(NC(=O)N2CCOC(CCN3CCC4(CCc5ccccc54)CC3)(c3ccc(Cl)c(Cl)c3)C2)cc(OC)c1 (centres undefined),3.64,1.66,1.53

Structure (SMILES),inhibition [1] [%],inhibition [2] [%],inhibition [3] [%]
O=C(c1ccccc1)N(Cc1ccccc1-c1ccc(CNCCc2ccccc2)cc1)C1CCN(Cc2ccccc2)CC1,12.2,10.8,14.7
Cc1cc(N2CCC(NS(=O)(=O)c3cccc4cccnc34)CC2)nc(Nc2cccc(C#N)c2)n1,51.5,54.4,44.4
CC1(C)NC(N)=NC(=N)N1OCCc1cccc2ccccc12,2.21,10.7,4.71
O=C(/C=C/c1ccc(Cl)c(Cl)c1)N1CCC(CN2CCC(c3nc4ccccc4n3CCCO)CC2)CC1,4.72,4.22,5.85
O=S(=O)(Nc1ccc(CCN2CCC(N3CCCCC3)CC2)cc1)c1ccccc1C(F)(F)F,13.5,13.4,11.3
FC(F)(F)COc1c(CNCCCCCCNCc2ccc3ccccc3c2OCC(F)(F)F)ccc2ccccc12,87.7,95.5,104
COc1cc2nc(N3CCC(CNC(=O)c4ccc(-c5ccc(-c6noc(C)n6)cc5)cc4)CC3)nc(N)c2cc1OC,64.1,45.5,41.6
Cc1sc2ncnc(Sc3nnc(N)s3)c2c1C,2.03,3.89,1.09
O=C(Nc1cccc(CN2CCCN(Cc3ccccc3)CC2)c1)c1cc2ccccc2s1,1.27,1.24,-4.49
CN(C)CCCNC(=O)c1ccccc1Sc1ccccc1C#N,0.79,1.43,1.54
COc1ccc2nccc([C@@H](O)CN3CCC(NCc4ccc5nsnc5c4)CC3)c2c1,0.12,-1.13,-0.38
COc1cccc(OC)c1OCCCON1C(=N)N=C(N)NC1(C)C,1.91,1.49,2.31
C=CCN1Cc2c(O)cccc2C(c2ccc(O)c(O)c2)C1 (centres undefined),6.49,5.18,4.91
CC1(C)NC(N)=NC(=N)N1OCCCCOc1ccccc1,-2.95,0.84,-0.45
CC1(C)N=C(N)N=C(N)N1OCCCOc1cccc(C(=O)O)c1,5.03,5.61,3.22
O=C(N[C@@H](Cc1ccccc1)[C@H](O)CNC1CCOCC1)c1cc(C2CCCC2)cc(N2CCCCS2(=O)=O)c1,3.67,3.81,4.01
O=C(/C=C/c1ccc(Cl)c(Cl)c1)N1CCC(CCN2CCC(c3nc4cc(O)ccc4[nH]3)CC2)CC1,1.92,0.59,-0.62
Cc1ccc(-n2c(Sc3ncnc4sccc34)nnc2N2CCCC2)cc1,2.72,2.48,1.41
Cc1cc(O)nc(NC(=N)NOCc2ccccc2)n1,-1.66,1.03,1.07
Cc1cc(N[C@@H](Cc2ccccc2)C(=O)NC2CCCC2)nc(NCCc2ccc(F)cc2)n1,5.06,5.18,-0.53
CO/C(=C\C=C\c1cc2cc(Cl)c(Cl)cc2[nH]1)C(=O)NCCCN1CCN(c2cccc(Cl)c2)CC1,-1.14,-0.72,-1.82
CN1CCN(c2cc3c(Nc4ccc5c(cnn5Cc5ccccc5)c4)ncnc3cn2)CC1,1.33,2.08,2.17
Cn1c(N)c(C(=O)CSc2nnc(-c3cccs3)n2Cc2ccccc2)c(=O)n(C)c1=O,10.1,8.98,8.86
